High-throughput results (PubChem BioAssay)
Only some compounds are listed: those with a hit (about 1.3% of all), similar ones and a draw of the others.
FID counter: counter-screen for HCV NS3 helicase inhibitors: DNA intercalator displacement; hit rate 0.17% among 290,000; AID 1845; DNA fluorescent intercalator displacement, fluorescence; inhibition, % at 7.9 µM; in the data active = inhibition above about 37%;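 note: higher means more ethidium bromide displaced from hairpin DNA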
MIN6 prolif: inducers of beta-cell replication in MIN6 cells. MIN6 cells proliferation, ATPlite luminescence, 48 h; cells starved in 0.2% serum; 100% = growth in 10% serum. proliferation, % at 10 µM. hit rate 0.29% among 330,000. AID 2380;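 active = compounds whose signal lies at least 3.5 SD above the mean of all wells on their plate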
RAD54 inh: RAD54 (human) branch migration inhibition | hit rate 0.14% among 360,000 | RAD54 Holliday junction branch migration, FAM/BHQ fluorescence | inhibition, % at 10.4 µM | AID 602329;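 active = mean normalized replicate activity at least 40 and at least half of replicates scoring 40 or more; inconclusive = only one of the two criteria met; inactive = mean below 40 and under half of replicates reaching 40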;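 note: inhibitors cause a drop in the FAM fluorescence signal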
PREPL inhibitor: inhibits the human prolyl oligopeptidase-like enzyme; recombinant PREPL, fluorescence polarization activity-based probe; hit rate 0.68% among 320,000; inhibition, % at 5.96 µM; AID 2751; Q4J6C6; in the data active = inhibition above about 43%
UBC13 polyUb: blocks human UBC13 polyubiquitin chain formation; TR-FRET; inhibition, % at 20 µM; hit rate 0.47% among 330,000; AID 485273; in the data active = inhibition above about 45%, passing the limit was not always enough; inconclusive = no clear call, values can overlap the other calls
Target sequence (P61088 whole entry, looked up): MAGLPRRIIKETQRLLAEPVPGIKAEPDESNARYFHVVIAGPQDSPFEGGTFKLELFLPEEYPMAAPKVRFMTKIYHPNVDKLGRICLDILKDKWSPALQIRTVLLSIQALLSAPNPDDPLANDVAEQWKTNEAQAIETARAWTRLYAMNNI
RAD52 anneal inh: blocks human RAD52 DNA annealing; inhibition, % at 18.7 µM; recombinant RAD52 DNA annealing, FRET fluorescence; P43351; hit rate 0.46% among 360,000;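 active = every replicate showing at least 50% inhibition; inconclusive = mean inhibition at least 50% but not in every replicate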
Target sequence (P43351 whole entry, looked up): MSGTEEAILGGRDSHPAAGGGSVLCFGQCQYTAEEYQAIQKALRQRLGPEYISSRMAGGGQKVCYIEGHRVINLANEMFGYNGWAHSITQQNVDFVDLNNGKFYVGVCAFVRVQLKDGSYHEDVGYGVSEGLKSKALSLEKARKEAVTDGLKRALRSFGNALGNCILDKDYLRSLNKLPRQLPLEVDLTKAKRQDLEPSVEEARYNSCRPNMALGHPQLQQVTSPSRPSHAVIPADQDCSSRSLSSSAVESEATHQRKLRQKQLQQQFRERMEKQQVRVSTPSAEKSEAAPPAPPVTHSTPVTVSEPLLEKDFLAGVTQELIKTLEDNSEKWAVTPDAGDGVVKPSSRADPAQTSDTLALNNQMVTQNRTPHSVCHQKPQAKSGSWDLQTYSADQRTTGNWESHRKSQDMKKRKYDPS
Casp3 UBC13 ctr: inhibits human caspase-3 in UBC13 counter-screen; shares compounds with UBC13 polyUb; Recombinant caspase-3, Caspase-Glo 3/7 luminescence, 60 min; inhibition, % at 20 µM; hit rate 4% among 1,400; AID 488856;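 active = mean inhibition across replicates above about 26%, limit read from the data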
UBC13 conf: confirmation of human UBC13 polyubiquitin inhibitors; inhibition, % at 10 µM; UBC13 polyubiquitination, TR-FRET, biochemical; shares compounds with UBC13 polyUb; hit rate 68% among 1,400; in the data active = inhibition above about 45%; inconclusive = no clear call, values can overlap the other calls
Large screens that a line does not name were inactive (follow-up assays come after a bar, where shown).

CC(C)(C)NCc1cc(Br)ccc1OCc1cccs1	UBC13 polyUb 66 (no result: RAD52 anneal inh) | Casp3 UBC13 ctr inactive | UBC13 conf inactive
O=C(C[C@@H]1CC[C@@H]2[C@H](COC[C@@H](O)CN2Cc2cccc(C(F)(F)F)c2)O1)NCc1ccc(F)cc1	none (no result: FID counter, MIN6 prolif, PREPL inhibitor, UBC13 polyUb)
CCCN1[C@@H]2c3ccc(-c4cccnc4)c(=O)n3C[C@@H]2[C@@H](CO)[C@@H]1C(=O)NCCCN1CCOCC1	none (no result: FID counter, MIN6 prolif, PREPL inhibitor, UBC13 polyUb)
COc1ccccc1NC(=O)CSc1nc2ccccc2n1C(C)=O	UBC13 polyUb 46 (no result: RAD52 anneal inh) | Casp3 UBC13 ctr inactive | UBC13 conf inactive
CCn1c(O)c(N=NC(=S)NCC2CCCO2)c2ccccc21 (stereo not given)	UBC13 polyUb 77 (no result: RAD54 inh) | Casp3 UBC13 ctr inactive | UBC13 conf 95
CC(C)NC(=O)N1CC2(C1)[C@@H](c1ccccc1)[C@@H](CO)N2C(=O)c1ccccn1	none (no result: FID counter, MIN6 prolif, RAD54 inh, PREPL inhibitor, UBC13 polyUb)
N=c1n(CC(=O)c2ccc(Br)cc2)c2ccccc2n1Cc1ccccc1	UBC13 polyUb 57 (no result: FID counter) | Casp3 UBC13 ctr inactive | UBC13 conf 61
c1coc(-c2nc(-c3ccco3)c(-c3ccco3)nc2-c2ccco2)c1	PREPL inhibitor 71, UBC13 polyUb 77 (no result: RAD52 anneal inh) | Casp3 UBC13 ctr inactive | UBC13 conf 64
CC(C)Sc1nc2c(cnn2-c2ccccc2)c(=O)[nH]1	none
COc1ccccc1NC(=O)COc1ccc(C(=O)NCc2ccccc2)cc1OC	UBC13 polyUb 70 (no result: FID counter) | Casp3 UBC13 ctr inactive | UBC13 conf 75
O=C(O)C1Nc2c(cccc2C(F)(F)F)C2C=CCC12 (stereo not given)	none (no result: MIN6 prolif, RAD54 inh, PREPL inhibitor, UBC13 polyUb, RAD52 anneal inh)
CCOC(=O)c1c(C)[nH]c(C2=NNC(=NC3CC3)SC2)c1C	UBC13 polyUb 77 (no result: RAD54 inh, RAD52 anneal inh) | Casp3 UBC13 ctr 73 | UBC13 conf 101
CNCc1cc(Br)c(OCC(=O)Nc2ccccc2OC)c(OC)c1	UBC13 polyUb 65 (no result: RAD54 inh) | Casp3 UBC13 ctr inactive | UBC13 conf 103
Cc1cc(Sc2nnc(/N=C/N(C)C)s2)c2ccccc2n1	UBC13 polyUb 55 | Casp3 UBC13 ctr inactive | UBC13 conf 65
O=C(CCC(=O)N1CCOc2ccc(Cl)cc21)NCCCN1CCN(c2ccccc2F)CC1	UBC13 polyUb 62 | Casp3 UBC13 ctr inactive | UBC13 conf inactive
CCCC(C(=O)NC(C)(C)C)N(Cc1ccccc1Cl)C(=O)c1snc(C(N)=O)c1N (stereo not given)	UBC13 polyUb 49 | Casp3 UBC13 ctr inactive | UBC13 conf 61
COc1ccc(NC(=O)Nc2ccc3c(c2)C(=O)N([C@@H](C)CO)C[C@@H](C)[C@H](CN(C)Cc2ccc(C(F)(F)F)cc2)OCCCC[C@@H](C)O3)cc1	none (no result: FID counter, MIN6 prolif, PREPL inhibitor, UBC13 polyUb)
Cc1ccc(C)c(S(=O)(=O)c2c[nH]c(=S)[nH]c2=O)c1	UBC13 polyUb 45 | Casp3 UBC13 ctr inactive | UBC13 conf inconclusive
COCCCNC(=S)NNC(=O)c1ccccn1	UBC13 polyUb 89 (no result: RAD54 inh) | Casp3 UBC13 ctr inactive | UBC13 conf 101
COc1ccc(C(CCN2CCCCC2)c2c(OC)cc(OC)c3c(-c4ccccc4)cc(=O)oc23)cc1 (stereo not given)	UBC13 polyUb 68 (no result: FID counter) | Casp3 UBC13 ctr inactive | UBC13 conf inactive
O=C(c1cccc(S(=O)(=O)N2CCOCC2)c1)N(Cc1nnc(-c2ccccc2Cl)o1)C1CC1	none (no result: FID counter)
CNC(=O)C[C@H]1CC[C@@H]2[C@H](COc3ccc(NC(=O)c4cccc(F)c4)cc3C(=O)N2C)O1	none (no result: FID counter, MIN6 prolif, PREPL inhibitor, UBC13 polyUb)
C[C@H]1CN([C@@H](C)CO)C(=O)Cc2cc(NC(=O)CCN3CCOCC3)ccc2O[C@H]1CN(C)S(=O)(=O)c1ccc(F)cc1	none (no result: FID counter, MIN6 prolif, PREPL inhibitor, UBC13 polyUb)
CC(C)(C)c1cc(-c2nc(N)nc(N)n2)c(O)c(C(C)(C)C)c1	UBC13 polyUb 51 (no result: FID counter) | Casp3 UBC13 ctr inactive | UBC13 conf inactive
CN(C)C(=O)C[C@@H]1C[C@@H]2c3cc(NS(=O)(=O)c4ccc(F)cc4)ccc3O[C@@H]2[C@H](CO)O1	none (no result: FID counter, MIN6 prolif, PREPL inhibitor, UBC13 polyUb, RAD52 anneal inh)
CCC(C)NC(=S)Nc1ccc2nc(N3CCOCC3)cc(C)c2c1 (stereo not given)	none
CCCc1cc(C(=O)O)c2ccccc2n1	none (no result: RAD52 anneal inh)
c1ccc2c(C[C@@H]3CNCCN3CC3CCCCC3)cccc2c1	UBC13 polyUb 60 (no result: FID counter) | Casp3 UBC13 ctr inactive | UBC13 conf 58
O=C(NC[C@H]1[C@H](c2ccccc2)[C@H](CO)N1Cc1ccccn1)C1CCCC1	none (no result: FID counter, MIN6 prolif, PREPL inhibitor, UBC13 polyUb, RAD52 anneal inh)
Cc1cccc2sc(N(CCN3CCOCC3)C(=O)CCS(=O)(=O)c3ccccc3)nc12	UBC13 polyUb 59 (no result: FID counter) | Casp3 UBC13 ctr inactive | UBC13 conf 79
CC(C)(C)NCc1cc(Cl)ccc1OCc1cccs1	none
C[C@@H]1CN([C@H](C)CO)C(=O)c2cccc(NS(=O)(=O)c3ccc(F)cc3)c2O[C@H]1CN(C)S(=O)(=O)c1ccccc1	none (no result: FID counter, MIN6 prolif, PREPL inhibitor, UBC13 polyUb)
COc1ccc(-c2nc(-c3ccc(NC(=O)c4ccncc4)cc3)no2)cc1OC	none (no result: RAD52 anneal inh)
O=C(COc1ccc(Cl)cc1)NNC(=O)c1ccccn1	UBC13 polyUb 71 (no result: RAD52 anneal inh) | Casp3 UBC13 ctr inactive | UBC13 conf 97
CCn1c(=O)c(C(=O)NCCN2CCCCC2)c(O)c2ccccc21	UBC13 polyUb 48 (no result: RAD52 anneal inh) | Casp3 UBC13 ctr inactive | UBC13 conf 55
Cc1ccc(/C=C/C(=O)Nc2ccncc2)o1	none (no result: RAD52 anneal inh)
CO[C@@H]1CN(C)C(=O)c2ccc(NC(=O)Nc3cccc(Cl)c3)cc2OC[C@H](C)N(C(=O)Nc2c(C)noc2C)C[C@@H]1C	none (no result: FID counter, MIN6 prolif, PREPL inhibitor, UBC13 polyUb)
CCn1cc(C(=O)NCCCN2CCCC(C)C2)c(=O)c2cc(S(=O)(=O)N3CCc4ccccc4C3)ccc21 (stereo not given)	none
CO[C@H]1CN(C)C(=O)c2ccc(NC(C)=O)cc2OC[C@@H](C)N(C(=O)C2CC2)C[C@H]1C	none (no result: FID counter, MIN6 prolif, PREPL inhibitor, UBC13 polyUb)
C#CCOCCOCCOCCNc1nc(N2CCN(C(=O)C([C@@H](C)O)n3cc([C@@H](N)CCCCN)nn3)CC2)nc(N2CCN(C(=O)[C@H](CO)n3cc([C@@H](N)C(C)C)nn3)CC2)n1 (stereo not given in full)	UBC13 polyUb 105, RAD52 anneal inh 58 (no result: FID counter) | Casp3 UBC13 ctr inactive | UBC13 conf 111
Cc1cc(C)c2[nH]c(O)c(N=NC(=S)NCC3CCCO3)c2c1 (stereo not given)	UBC13 polyUb 91 (no result: RAD52 anneal inh) | Casp3 UBC13 ctr inactive | UBC13 conf 94
O=C(c1ccc(OCCN2CCCCC2)cc1)c1c(-c2ccc(O)cc2)sc2cc(O)ccc12	UBC13 polyUb 92 (no result: FID counter) | Casp3 UBC13 ctr inactive | UBC13 conf 102
